Source: PubChem BioAssay AID686978 (National Center for Advancing Translational Sciences (NCATS), 2013)
The campaign covered roughly 420,000 compounds. About 64,000 (15%) were called active. Not shown: some 27% with an inconclusive outcome. A selection follows. Unmarked numbers belong to inactive results. Calls come from the whole dose curve; as a rule, active = well fitted inhibition curve with a large enough effect; inconclusive = small, poorly fitted or top-dose-only effect; inactive = flat fitted curve, though single readings scatter.

assay: qHTS for Inhibitors of human tyrosyl-DNA phosphodiesterase 1 (TDP1): qHTS in cells in absence of CPT; conditions: DT40 Tdp1-/- hTDP1 cells, no CPT, ATP luminescence, 48 h; activity change, negative = growth inhibition: at 46.2 µM (top of the series); note: nearly all actives have a fitted effect of over 55% in size
Summary of the method: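 A cellular qHTS used chicken DT40 cells lacking endogenous Tdp1 but carrying stably transfected human TDP1. Compounds were applied without camptothecin, and cell growth kinetics were judged by ATP-dependent luminescence after ≥48 hr.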
% is set by controls: 0 for no effect and ±100 for the full control effect; potency is the fitted concentration of half-maximal effect.

| Structure (SMILES) | activity change, negative = growth inhibition [%] | Potency |
| --- | --- | --- |
| COc1ccc(OC)c(Cc2cnc3nc(N)nc(N)c3c2C)c1 | – | 0.164 µM (active) |
| O=C(CCc1nc2ccccc2c(=O)[nH]1)OCC(=O)c1cccc(Cl)c1 | -24.5 | – |
| CS(=O)(=O)NC(=O)CCC/C=C\C[C@H]1C(=O)C[C@@H](O)[C@@H]1/C=C/[C@H](O)COc1ccccc1 | -1.9 | – |
| Cc1ccc(CC2CC(=O)N(c3nc(C)cc(C)n3)C2=O)cc1 (centres undefined) | -14.1 | – |
| COCCn1c(=O)c(-c2cccc(F)c2)nc2cncnc21 | 2.81 | – |
| Cc1ccc(/C(N)=N/OC(=O)COc2ccc(Cl)c(C)c2)cc1 | -38.7 | – |
| O=C(Nc1ccccc1F)c1ccccc1-c1ccccc1 | -13.5 | – |
| Cc1ccc(NC(=O)COc2ccc(/C=N\NC(=O)c3cccnc3)cc2)cc1C | -4.49 | – |
| Cc1ccc(SCCC(=O)OCC(=O)Nc2ncc(Cl)cc2Cl)cc1 | -16.3 | – |
| Cc1ccc(SCCC(=O)NC(C(C)C)C(C)C)cc1 | -24.3 | – |
| COc1ccc(/C=N/NC(=O)c2ccc3c(c2)OCCO3)c(OC)c1 | -0.934 | – |
| COc1ccc(S(=O)(=O)c2c[nH]c(=S)[nH]c2=O)cc1Cl | -9.17 | – |
| CCCCC1N2CC3([N+](=O)[O-])CN1CC([N+](=O)[O-])(C2)C3(C)C (centres undefined) | -17.4 | – |
| COc1cccc(OC)c1CN(C)C(=O)c1cnccc1C(F)(F)F | -0.155 | – |
| Cc1cccc(C)c1NC(=O)CN(C)C(=O)CCC(=O)c1ccccc1 | 6.97 | – |
| CO/N=C/c1cn(-c2ccc(Cl)cc2)nn1 | 1.24 | – |
| COCCN(C(=O)CSCc1ccc(C)cc1)c1c(N)n(CC(C)C)c(=O)[nH]c1=O | 20.3 | – |
| COc1ccc(-c2nnc(SCC(=O)Nc3ccccc3C)o2)cc1OC | -12.8 | – |
| Cc1ccccc1NC(=O)Nc1ccccc1N1CCCCC1 | – | 23.1 µM (active) |
| NC(=O)c1ccc(N2CCOCC2)nc1 | 22.6 | – |
| O=C1[C@H]2[C@@H](c3ccc(C(F)(F)F)cc3)N[C@]3(CCCN(Cc4ccc(Cl)cc4)C3=O)[C@H]2C(=O)N1Cc1ccccc1 | – | 20.6 µM (active) |
| Cc1sc2nc(CC(N)=O)[nH]c(=O)c2c1-c1ccccc1 | 1.96 | – |
| CCOC(=O)c1c(C)oc2ccc(N(C(=O)c3ccncc3)S(=O)(=O)c3ccc(CC)cc3)cc12 | – | 2.91 µM (active) |
| CCn1cc(NC(=O)Nc2ccc(OC)c(OC)c2)c(C(N)=O)n1 | -6.75 | – |
| NNc1nnc(Cc2ccncc2)c2ccccc12 | -14.2 | – |

| Structure (SMILES) | activity change, negative = growth inhibition [%] | Potency |
| --- | --- | --- |
| Cc1cc(NC(=O)[C@H](C)NC(=O)c2ccco2)ccc1Br | -28 | – |
| O=C(Nc1cccc(NC(=O)c2ccco2)c1)c1cnccn1 | -18.8 | – |
| N/C(=N\OC(=O)CCn1cccc(C(F)(F)F)c1=O)c1ccc(OC(F)(F)F)cc1 | -14 | – |
| CNC(=O)NC(=O)C(OC(=O)c1cccc(S(=O)(=O)N2CCCCC2)c1)c1ccccc1 (centres undefined) | -15 | – |
| COc1cc(OC)cc(C(=O)NCC(=O)OCc2csc(-c3ccccc3)n2)c1 | – | 23.1 µM (active) |
| Cc1cc(C)c(OCC(=O)N(Cc2cccs2)C2CCS(=O)(=O)C2)c(C)c1 (centres undefined) | -24.9 | – |
| COc1cc2c(cc1OC)CN(C(=O)c1cc(S(=O)(=O)N3CCCCC3)ccc1Cl)CC2 | – | 11.6 µM (active) |
| CCC(=O)N1CCN=C1SCc1ccc(F)cc1 | -0.0309 | – |
| C/C(CC(=O)Nc1ccc(N(C)C)cc1)=N\NC(=O)c1ccccc1F | 6.54 | – |
| O=C1Oc2ccccc2C(=O)/C1=C/c1ccccc1O | – | 8.2 µM (active) |
| COc1cc(/C=N\NC(=O)CNC(=O)c2cccc([N+](=O)[O-])c2)ccc1O | -0.0452 | – |
| O=C(O)Cn1c(Cc2ccccc2)nc2ccccc21 | 4.87 | – |
| Cc1ccc(Cn2ccc(NC(=O)C3C4CCC(C4)C3C(=O)O)n2)cc1 (centres undefined) | -23.8 | – |
| CCCCN(C(=O)c1ccc(S(=O)(=O)N2CCOCC2)cc1)C1CCS(=O)(=O)C1 (centres undefined) | 2.31 | – |
| Cc1cc2nn(-c3ccc(Cl)cc3)nc2cc1NC(=O)C(C)C | -7.99 | – |
| Cc1cccc(-n2nc3c(c2NC(=O)c2ccc(Br)o2)CSC3)c1C | -18.1 | – |
| O=C(c1ccc2c(c1)N(Cc1ccc(F)cc1)C(=O)c1ccccc1S2(=O)=O)N1CCN(c2ccccn2)CC1 | – | 18.4 µM (active) |
| CC(=O)NC(Cc1c[nH]c2ccccc12)C(=O)NCCc1ccccc1 (centres undefined) | -12.3 | – |
| CCn1c(SCC(=O)Nc2ccc3c(c2)OCCO3)nnc1C(C)C | -12.3 | – |
| CCc1ccc(CN2C(=O)c3ccccc3C2C(=O)NCC2CCCO2)cc1 (centres undefined) | 8.07 | – |
| COC(=O)CC1=NN(c2nc(C)cc(C)n2)C(=O)C1 | 1.84 | – |
| COc1ccc(C(=O)N2CCCC(C(=O)c3ccccc3OC)C2)cc1OC (centres undefined) | 15.4 | – |
| CCCCn1c(N)c(N(CCC(C)C)C(=O)COC(=O)c2cccnc2OCC)c(=O)[nH]c1=O | 14.9 | – |
| C=CCN(c1ccc(C(=O)Nc2cc(C)cc(C)c2)cc1)S(C)(=O)=O | -24.1 | – |
| O=C(Nc1ccc(C2CC2(Cl)Cl)cc1)c1cccc([N+](=O)[O-])c1 (centres undefined) | – | 18.4 µM (active) |

| Structure (SMILES) | activity change, negative = growth inhibition [%] | Potency |
| --- | --- | --- |
| C/C(CC(=O)NC(C)c1ccccc1)=N\NC(N)=S (centres undefined) | 2.8 | – |
| COC(=O)c1ccc2nc(-c3cccc(Br)c3)c(Cc3ccccc3C(F)(F)F)n2c1 | -18 | – |
| CC(=O)Nc1ccc(NC(=O)c2sc3nc4c(c(-c5ccc(C)cc5)c3c2N)CCC4)cc1 | -9.97 | – |
| CCCOc1ccc(Cc2c(O)nc(N)[nH]c2=O)cc1C | -1.45 | – |
| Cc1nc(CN2CCN(C(=O)CCc3nnc(Cc4c[nH]c5ccccc45)o3)CC2)cs1 | -10.5 | – |
| CCn1cc(/C=C(\NC(=O)c2ccc(C)cc2)C(=O)NCCN2CCOCC2)c2ccccc21 | -5.26 | – |
| O=C(c1ccc(N2CCCC2=O)cc1)N1CCN(c2ccc(C(F)(F)F)cc2[N+](=O)[O-])CC1 | – | 2.31 µM (active) |
| CCNc1nc(N)nc(-c2cc(Cl)ccc2OC)n1 | -7.89 | – |
| Oc1ccc(N2CCN(C(=S)NCc3ccccc3)CC2)cc1 | – | 13 µM (active) |
| Cc1ccc(NC(=O)CSc2nc3c(c(=O)[nH]2)CN(Cc2ccc4c(c2)OCO4)CC3)cc1C | -27.3 | – |
| CCc1cccc(C)c1NC(=O)COC(=O)CC1CCCC1 | 4.08 | – |
| O=C(c1cccs1)n1nc(NCc2ccccc2)nc1NCc1ccccc1 | -25.3 | – |
| C[C@H](NC(=O)CC[C@H]1O[C@@H](n2ccc(=O)[nH]c2=O)[C@H](O)[C@@H]1O)c1cccc2ccccc12 | 0.78 | – |
| CN(CC(=O)Nc1ccc(Cl)cc1)C(=O)CNC(=O)c1ccc2ccccc2c1 | -10.7 | – |
| O=S(=O)(c1ccc(F)cc1)N1CCN=C1SCc1cccc(F)c1 | -19.7 | – |
| Nc1nnc(SCn2nnc3ccccc3c2=O)s1 | -7.27 | – |
| Cc1cc(C(=O)COc2ccccc2Cl)c(C)n1C1CC1 | – | 6.51 µM (active) |
| COc1ccccc1/C=C/c1nc(C#N)c(NC(C)c2ccccc2)o1 (centres undefined) | – | 16.4 µM (active) |
| Cc1ccsc1CNn1cnnc1SCc1ccccc1F | -16.7 | – |
| O=C(COc1ccc(S(=O)(=O)NCCc2ccccc2)cc1)N1CCCC1 | -19.6 | – |
| O=C(Nc1nnc(CCOCCOCCc2nnc(NC(=O)c3ccco3)s2)s1)c1ccco1 | -5.18 | – |
| COc1ccc(CCNc2nc(-c3ccc(Cl)cc3)cc(C(F)(F)F)n2)cc1OC | – | 25.9 µM (active) |
| CC1CCCCC12NC(=O)N(CC(=O)OCC(=O)NCc1ccc(F)cc1)C2=O (centres undefined) | 13 | – |
| Cc1cc(C)c(C(N)=O)c(Cl)n1 | -2.24 | – |
| Nc1nonc1-n1nnc(C(=O)N/N=C\c2ccncc2)c1CN1CCCCC1 | -5.18 | – |

| Structure (SMILES) | activity change, negative = growth inhibition [%] | Potency |
| --- | --- | --- |
| C1CC1Cc1noc(CN2CCN(CC3CC3)CC2)n1 | -8.02 | – |
| c1ccc(C2CNCc3c2ccc2ccccc32)cc1 (centres undefined) | – | 16.4 µM (active) |
| COCCNc1nnc(SCC(=O)NNC(=O)c2ccco2)s1 | 6.29 | – |
| CCCCCCC(=O)Nc1nc(C)c(-c2csc(Nc3cccc(OC)c3)n2)s1 | – | 16.4 µM (active) |
| CC(C)OC(=O)c1c(NC(=O)c2ccco2)sc2c1CCCC2 | 2.44 | – |
| Oc1ccc(/C=N/Nc2nc(-c3ccccc3F)nc3ccccc23)c(O)c1 | – | 7.31 µM (active) |
| O=C(NCC(c1ccco1)N1CCc2ccccc21)c1cccc(F)c1 (centres undefined) | – | 11.6 µM (active) |
| COc1cc(Cl)c(C)cc1NC(=O)[C@@H]1CCCN1C(=O)c1cccs1 | -3.66 | – |
| C[C@@H]1NC(=O)c2cc([N+](=O)[O-])cc(F)c2NCCC[C@@H](C(N)=O)NC(=O)[C@H](CC(N)=O)NC1=O | 15.3 | – |
| CCCCOc1ccc(C(=O)NCC(=O)OCC(=O)c2c(N)n(C)c(=O)n(C)c2=O)cc1 | -16.3 | – |
| O=C(Nc1nccs1)c1cc(S(=O)(=O)N2CCOCC2)c(Cl)cc1Cl | -12 | – |
| O=C(Cc1ccccc1)n1nc(-c2ccccc2)nc1NCc1ccco1 | -20.2 | – |
| Cc1ccc(NS(=O)(=O)c2ccc(C)c(NC(=O)COc3ccc4ccccc4c3)c2)c(C)c1 | – | 16.4 µM (active) |
| CCN(CC)c1ccc(C2C(C(N)=O)=C(C)Nc3nc(SCc4ccccc4)nn32)cc1 (centres undefined) | 3.75 | – |
| Cc1ccc(CNC(=O)COc2ccc3c(c2)CCC3)cc1 | -13.2 | – |
| Cc1cc(Br)ccc1NC(=O)CCCOc1cc(=O)n(C)c2ccccc12 | – | 25.9 µM (active) |
| CCCSc1nc2c(c(=O)[nH]c(=O)n2C)n1CCc1ccccc1 | -23.1 | – |
| O=C1CCc2cc(S(=O)(=O)N3CCC(C(=O)NCc4ccccc4Cl)CC3)ccc2N1 | -4.74 | – |
| C=CCOc1ccc(C2/C(=C(\O)c3c(C)[nH]c(C(=O)OC)c3C)C(=O)C(=O)N2CCN(C)C)cc1 (centres undefined) | 13.3 | – |
| COC(=O)c1sc(NC(=O)c2ccc(OC)cc2OC)nc1C | -21.8 | – |
| COC(=O)c1ccc(CN2CCCC(C(=O)Nc3cccc(-n4cnnn4)c3)C2)cc1 (centres undefined) | – | 16.4 µM (active) |
| CCC(=O)Nc1cccc(NC(=O)CSc2nnnn2C2CCCC2)c1 | -14.2 | – |
| O=C(c1ccc(F)cc1)C1CCN(CCCCc2ccccc2)CC1 | – | 26.6 µM (active) |
| CCN(CC)Cc1csc2ccc(Br)cc12 | -6.04 | – |
